A selection: hits, their analogues and other compounds. The true share with any hit is near 3%.
Fh CTSL1 inh = counter-screen for PFM18AAP inhibitors: inhibitors of F. hepatica cathepsin L1. AID 1906. hit rate 0.49% among 300,000. recombinant F. hepatica cathepsin L1, Z-Leu-Arg-MCA fluorescence. inhibition, % at 5.96 µM;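 active = inhibition above the mean of all tested compounds plus 3 SD, set per screening campaign, cut at about 17% in these data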;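 also: 0% = plate median of test compound wells and 100% = 1 µM Z-Phe-Ala-diazomethylketone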
PAFAH1B2 FP inh = inhibitors of human PAFAH1B2; AID 492953; inhibition, % at 3.39 µM; hit rate 1.2% among 340,000; recombinant PAFAH1B2, FP-rhodamine activity probe, fluorescence polarization; P68402;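 active = inhibition above the mean of all tested compounds plus 3 SD, cut at about 24% in these data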;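 also: 0% = enzyme with DMSO and 100% = wells lacking PAFAH1B2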
PAFAH1B3 FP inh = blocks human PAF acetylhydrolase 1B catalytic subunit 3; inhibition, % at 3.39 µM; recombinant PAFAH1B3, FP-rhodamine probe, fluorescence polarization; hit rate 0.28% among 340,000; Q15102;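 active = inhibition above the screen-wide average of all tested compounds plus 3 SD, cut at about 25% in these data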;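 also: 0% = enzyme with DMSO only and 100% = wells lacking PAFAH1B3 protein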
pPAFAH FP inh = pPAFAH (human) enzyme inhibition | hit rate 1.5% among 330,000 | Q13093 | recombinant pPAFAH, FP-rhodamine probe fluorescence polarization | inhibition, % at 3.39 µM;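 active = inhibition above the mean inhibition across the screen plus 3 SD, cut at about 25% in these data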;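 also: inhibitors block binding of the rhodamine activity-based probe so polarization drops; 0% = enzyme with DMSO and 100% = wells lacking pPAFAH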
Target sequence (Q13093 whole entry, looked up): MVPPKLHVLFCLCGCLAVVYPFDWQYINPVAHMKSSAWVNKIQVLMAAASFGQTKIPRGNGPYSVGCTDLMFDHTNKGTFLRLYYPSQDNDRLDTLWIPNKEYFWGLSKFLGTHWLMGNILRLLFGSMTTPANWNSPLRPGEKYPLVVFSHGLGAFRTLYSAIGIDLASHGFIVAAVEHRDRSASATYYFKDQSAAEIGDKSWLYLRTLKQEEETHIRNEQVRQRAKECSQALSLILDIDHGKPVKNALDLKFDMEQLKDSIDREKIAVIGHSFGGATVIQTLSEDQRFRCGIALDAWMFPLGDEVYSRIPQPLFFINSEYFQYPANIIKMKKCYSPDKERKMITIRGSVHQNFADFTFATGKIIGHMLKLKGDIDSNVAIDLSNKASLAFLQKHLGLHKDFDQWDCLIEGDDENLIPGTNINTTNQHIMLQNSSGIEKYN
PP5 inh = inhibitors of human protein phosphatase 5 (PP5); inhibition, % at 6.7 µM; hit rate 0.18% among 320,000; P53041; purified PP5c, OMFP substrate fluorescence;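 active = inhibition above the campaign's mean inhibition across all tested compounds plus 3 SD, cut at about 9.5% in these data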;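 also: 0% = DMSO only and 100% = 100 µM cantharidin control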
PAFAH2 FP inh = inhibitors of human PAFAH2; Q99487; recombinant PAFAH2, FP-rhodamine activity probe, fluorescence polarization; inhibition, % at 3.39 µM; hit rate 0.99% among 340,000; AID 492956;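 active = inhibition above the mean over all tested compounds plus 3 SD, cut at about 30% in these data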;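 also: inhibitors block probe labeling of enzyme so polarization drops; 0% = enzyme with DMSO and 100% = wells lacking PAFAH2 protein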
Active calls of the source: *; . = no result shown.

SMILES	Fh CTSL1 inh	PAFAH1B2 FP inh	PAFAH1B3 FP inh	pPAFAH FP inh	PP5 inh	PAFAH2 FP inh
O=C(NCCCOc1ccc([N+](=O)[O-])cc1Cl)OCc1ccccc1	.	8	-2	.	.	-4
O=C(CSc1nnc(Cc2cccs2)n1-c1ccc(Cl)cc1)NCc1ccc2c(c1)OCO2	0	-2	0	25*	-3	3
CC(=O)N1CCc2c(sc(NC(=O)c3cccc(N4C(=O)CCC4=O)c3)c2C(N)=O)C1	25*	2	7	7	4	-5
O=C(O)c1ccc(CN2C(=O)c3cccc4c([N+](=O)[O-])ccc(c34)C2=O)cc1	.	18	31*	.	.	16
O=C(Nc1ccc(OC(F)(F)F)cc1)c1[nH]ncc1[N+](=O)[O-]	-3	3	6	18	-1	37*
Cc1ccc(NC(=O)CCCN2C(=O)/C(=C/C=C/c3ccccc3)SC2=S)cc1	4	2	-2	10	1	-17
CC(=O)c1cc(O)c2ccccc2c1O	-4	11	19	26*	3	20
Cc1nnc2ccc(-c3ccc(NC(=O)Cc4cccs4)cc3)nn12	-2	1	3	27*	0	-3
COc1ccccc1/C=C/C(=O)OCC(=O)NNC(=O)c1ccccc1	-8	2	17	18	3	14
O=C(NCCO)c1ccc(Oc2ccc(C(F)(F)F)cc2[N+](=O)[O-])cc1	0	1	3	4	2	-1
Cc1cc(Nc2ccccc2)nn1C(=O)c1ccc(Br)cc1	3	27*	10	11	1	-1
O=C(NN=Cc1ccccc1)C(Oc1ccccc1)c1ccccc1 (configuration not stated)	.	3	9	.	.	-4
O=C(CN1C(=O)S/C(=C\c2cc(Cl)c(O)c(Cl)c2)C1=O)Nc1ccccc1	5	1	15	25*	5	12
CC(=O)Nc1ccc(S(=O)(=O)N(C)CC(=O)OCC(=O)NNC(=O)c2ccccc2F)cc1	-5	1	-3	2	-1	-4
CC(C)C[C@H](NC(=O)OC(C)(C)C)C(=O)N[C@@H](CO)[C@H](O)[C@@H]1C[C@@H]1C(=O)NC1CCCCC1	33*	-3	11	6	4	-7
N=c1c(S(=O)(=O)c2ccc(Br)cc2)cc2c(=O)n3ccccc3nc2n1Cc1ccco1	3	4	6	27*	2	6
Oc1c(Br)cc(Br)cc1C=Nc1cccc2ncccc12	8	4	8	28*	7	14
N#CN1CCC(NS(=O)(=O)c2ccc(C(F)(F)F)cc2)CC1	.	1	10	3	.	-7
CC(=O)N/C(=N\c1nc(C)cc(C)n1)Nc1ccc2ccccc2c1	6	-3	5	-4	1	3
CC(Sc1nnc(-c2cccnc2)n1N)C(=O)Nc1ccc2c(c1)OCCO2 (configuration not stated)	.	-1	8	.	.	2
COc1ccc(NS(=O)(=O)c2cccc(C(=O)N/N=C/c3c(F)c(F)c(F)c(F)c3F)c2)cc1	.	2	-5	.	.	-9
Cc1ccc(NC(=O)c2ccc(NS(=O)(=O)c3ccc4[nH]c(=O)[nH]c4c3)cc2)nc1	6	-1	-3	8	-1	5
O=C(NCc1ccccc1Cl)c1nnc(CS(=O)(=O)c2ccccc2)o1	-1	6	-6	3	0	3
COc1ccc(CC(=O)OCN2C(=O)c3ccccc3C2=O)cc1OC	-15	0	9	0	0	4
CCN(c1ccccc1)S(=O)(=O)c1cc(C(=O)O)ccc1C	-1	53*	16	15	-1	16
COc1ccc(NC(=S)N(CCCN2CCOCC2)C(C)c2cc3cccc(OC)c3o2)cc1 (configuration not stated)	0	-1	7	28*	2	6

Source: PubChem BioAssay
